A selection: hits, their analogues and other compounds. The true share with any hit is near 7.4%.
HEK cytotox = cytotoxic compounds in HEK 293 cells; actives 6.6% (n = 94,000); Potency, µM (series often up to 115 µM), inactives show top-dose activity change, negative = cytotoxicity, usual class: inhibitors; HEK 293 viability, ATP luminescence (CellTiter-Glo), 48-72 h; note: nearly all actives have a fitted effect of over 60% in size
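250 HEK 293 cells/well; compound by pintool; incubated 48 or 72 hr at 37 degree Celsius; CellTiter-Glo added, 10 min RT, luminescence imaged.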
FLuc inh = blocks purified firefly luciferase enzyme activity. purified P. pyralis luciferase, luminescence, biochemical. Potency, µM (top dose mostly 115 µM), actives largely listed as inhibitors. actives 2.5% (n = 76,000); note: nearly all actives have a fitted effect of over 65% in size
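Inhibitors were tested against purified firefly luciferase in a biochemical, low-substrate format (both substrates at 10uM) and luminescence measured with a CCD imager.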
SNCA expr inhib = SNCA gene expression inhibition; HEK-293 SNCA-luciferase knock-in, luminescence, 24 h; Potency, µM (doses to about 57.2 µM), for the others: at the top dose activity change, negative = inhibition, actives largely listed as inhibitors; actives 0.17% (n = 140,000); AID 1671194;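 note: plate controls were DMSO cells for no effect and cell-free wells for full effect; nearly all actives have a fitted effect of over 45% in size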
3T3 cytotox = cytotoxic compounds in NIH 3T3 cells | NIH 3T3 viability, CellTiter-Glo ATP luminescence, 48-72 h | Potency, µM (doses to about 96.7 µM), without a hit: at the top dose activity change, negative = cytotoxicity, hits mostly inhibitors | actives 4.3% (n = 94,000); note: nearly all actives have a fitted effect of over 55% in size
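Viability of NIH 3T3 cells after 48 or 72 hr compound treatment at 37 °C was assessed by CellTiter-Glo, with luminescence imaged following a 10 min room-temperature step.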
hNpr1 antagonist = blocks ANP-stimulated signaling of human Npr1 receptor; P16066; HEK293 hNpr1 GloSensor cGMP, ANP-stimulated luminescence; Potency, µM (doses to about 46.3 µM), without a hit: at the highest dose activity change, negative = inhibition, hits mostly inhibitors; actives 1.6% (n = 76,000); calls by dose curve; note: nearly all actives have a fitted effect of over 60% in size
Target sequence (P16066 whole entry, looked up): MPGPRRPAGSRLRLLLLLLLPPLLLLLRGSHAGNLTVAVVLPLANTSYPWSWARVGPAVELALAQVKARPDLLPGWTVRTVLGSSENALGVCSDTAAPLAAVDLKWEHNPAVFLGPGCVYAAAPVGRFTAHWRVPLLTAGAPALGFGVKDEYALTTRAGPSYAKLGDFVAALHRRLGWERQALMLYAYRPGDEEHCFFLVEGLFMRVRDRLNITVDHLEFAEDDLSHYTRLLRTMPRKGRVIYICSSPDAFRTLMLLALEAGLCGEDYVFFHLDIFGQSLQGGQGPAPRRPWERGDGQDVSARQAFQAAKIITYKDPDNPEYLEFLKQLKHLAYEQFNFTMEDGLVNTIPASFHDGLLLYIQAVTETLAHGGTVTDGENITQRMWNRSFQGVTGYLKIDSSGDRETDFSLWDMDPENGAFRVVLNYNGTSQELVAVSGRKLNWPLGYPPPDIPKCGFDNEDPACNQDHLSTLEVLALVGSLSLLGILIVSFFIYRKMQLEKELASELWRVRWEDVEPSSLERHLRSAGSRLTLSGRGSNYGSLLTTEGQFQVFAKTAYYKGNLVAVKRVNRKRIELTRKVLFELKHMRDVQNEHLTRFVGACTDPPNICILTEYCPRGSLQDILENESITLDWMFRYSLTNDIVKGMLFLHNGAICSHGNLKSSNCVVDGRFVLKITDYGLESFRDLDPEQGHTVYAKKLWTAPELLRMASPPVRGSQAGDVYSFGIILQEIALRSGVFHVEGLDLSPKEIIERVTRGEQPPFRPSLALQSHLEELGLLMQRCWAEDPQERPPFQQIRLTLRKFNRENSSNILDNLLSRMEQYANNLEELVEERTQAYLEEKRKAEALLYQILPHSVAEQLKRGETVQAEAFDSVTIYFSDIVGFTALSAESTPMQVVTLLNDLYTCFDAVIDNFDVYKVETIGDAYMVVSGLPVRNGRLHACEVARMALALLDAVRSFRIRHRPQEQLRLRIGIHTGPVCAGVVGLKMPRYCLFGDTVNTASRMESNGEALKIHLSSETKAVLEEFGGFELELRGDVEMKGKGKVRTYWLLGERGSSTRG
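HEK293 cells stably expressing human Npr1 and cGMP GloSensor pGS-40F, loaded 2 h with 2% GloSensor reagent, given compound 30 min at room temperature. Luminescence read before and 20 min after 0.1 nM hNppA.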
HEK293 viab = reduces viability of HEK-293 SNCA reporter cells; Potency, µM (top dose mostly 57.1 µM), for the others: at the top dose activity change, negative = cytotoxicity, most hits filed as cytotoxic; HEK-293-SNCA-luc viability, GF-AFC fluorescence, 24 h; AID 1671193; actives 0.12% (n = 150,000);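 note: 0% = DMSO-treated cells and -100% = medium-only wells without cells; nearly all actives have a fitted effect of over 30% in size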
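Cytotoxicity counterscreen: after 24 h compound treatment of genome-edited SNCA-luciferase HEK-293 cells, live-cell protease substrate GF-AFC read by fluorescence after 30 min; activity scaled between DMSO (0%) and medium-only (-100%), curves Hill-fitted.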
The depositor's hits bear a star; ! = not active in a repeat; [ ] = dose if it differs, or a comment. Unless noted, calls come from the whole dose curve; as a rule, active = well fitted curve in the direction sought with a large enough effect; inconclusive = small, poorly fitted or top-dose-only effect, or another doubt; inactive = no such curve, though single readings can be large; an effect the other way counts as inactive or inconclusive. Unless noted, % is set by controls: 0 for no effect and ±100 for the full control effect; potency is the fitted concentration of half-maximal effect.

`Cc1noc(C)c1-c1cc2c(c(-c3cccc(O)c3)c1)C(=O)N(C)C2` gave HEK cytotox inconclusive, FLuc inh inactive, SNCA expr inhib 35%[87.6 µM], 3T3 cytotox -51%[138 µM], hNpr1 antagonist -2%[70.6 µM] and HEK293 viab -3%[87.6 µM].
`CN(C)CCNC(=O)C[C@@H]1CCNC[C@@H]1Cc1cc(-c2ccc(C(C)(C)C)cc2)on1` gave HEK cytotox 32µM*, FLuc inh inactive, SNCA expr inhib -17%[87.6 µM], 3T3 cytotox 40µM*, hNpr1 antagonist 11%[70.6 µM] and HEK293 viab -19%[87.6 µM].
For COc1ccccc1-c1ccc(CN2CCC(NC(=O)C3CCCCC3)C2)cc1 (stereo unspecified) the results were HEK cytotox inconclusive and 3T3 cytotox 32µM*!.
O=C(C1CC1)N1CCN(c2nccc(Nc3ccccc3F)n2)CC1 was read as HEK cytotox 63µM*, SNCA expr inhib 136%[87.6 µM], 3T3 cytotox inconclusive and HEK293 viab 1%[87.6 µM].
`COc1ccc(C(=O)N2CCC[C@@H]2C(=O)N2CCCC(c3nc4ccncc4[nH]3)C2)cc1` (stereo partly specified) gave HEK cytotox inactive, SNCA expr inhib -11%, 3T3 cytotox -4% and HEK293 viab 2%.
Screening COC(=O)C1C(O)CCC2CN3CCc4c([nH]c5ccccc45)C3CC21 (stereo unspecified) returned HEK293 viab -1%.
For O=C(c1cc2ccccc2[nH]1)N1CCC2(CC1)CN(c1ncccn1)CC2CO (stereo unspecified) the results were HEK cytotox 79µM*, FLuc inh inactive, SNCA expr inhib 13%, 3T3 cytotox inconclusive, hNpr1 antagonist -12% and HEK293 viab -16%.
`CCc1nc2c(c(-c3ccc(Cl)cc3)n1)CN(S(=O)(=O)c1ccccc1)CC2` gave HEK cytotox 5%, FLuc inh inactive, SNCA expr inhib -4%, 3T3 cytotox 20µM*!, hNpr1 antagonist 2% and HEK293 viab -2%.
Screening O=C(NCc1ccccc1)c1nc2sccn2c1-c1ccc(C(F)(F)F)cc1 returned HEK cytotox 40µM*, SNCA expr inhib inconclusive, 3T3 cytotox inconclusive and HEK293 viab -17%.
CC(=O)N1CCC(Cc2noc(-c3ccc(F)cc3)n2)C1 (stereo unspecified) was read as HEK cytotox -3%, FLuc inh inactive, SNCA expr inhib 5%, 3T3 cytotox -6%, hNpr1 antagonist 0% and HEK293 viab 7%.
COc1ccccc1C(=O)N1CCCN(c2cc(-c3ccc(Br)cc3)[nH]n2)CC1 was read as HEK cytotox 40µM*, FLuc inh inactive, SNCA expr inhib 10%, 3T3 cytotox inconclusive, hNpr1 antagonist inconclusive and HEK293 viab -15%.
For COc1ccc(CCNC(=O)c2cn3cc(-c4ccccc4)sc3n2)cc1 the results were HEK cytotox -24%, SNCA expr inhib 16%, 3T3 cytotox -18% and HEK293 viab -7%.
NC(=O)c1cccc(-c2ncc3c(n2)OCCN(c2ccccc2)C3=O)c1 was read as HEK cytotox inconclusive, FLuc inh 45µM*, SNCA expr inhib 5%[87.6 µM], 3T3 cytotox inconclusive, hNpr1 antagonist 1%[70.6 µM] and HEK293 viab -3%[87.6 µM].
For CN(CC1CCN(CCc2ccc(F)cc2)CC1)C1CCC1 the results were HEK cytotox inconclusive, FLuc inh inactive, SNCA expr inhib -1%, 3T3 cytotox -31%, hNpr1 antagonist 3% and HEK293 viab 2%.
For COc1cccc(NC(=O)c2ccc3c(c2)NC(C)(COCCN(C)C)CO3)c1 (stereo unspecified) the results were HEK cytotox inconclusive, FLuc inh inconclusive, SNCA expr inhib 13%[87.6 µM], 3T3 cytotox inconclusive, hNpr1 antagonist -1%[70.6 µM] and HEK293 viab 3%[87.6 µM].
O=C(c1nnc(COc2ccc(F)c(F)c2)n1-c1ccccc1)N1CCC[C@@H]1C(c1ccccc1)c1ccccc1 was read as HEK cytotox inconclusive, FLuc inh inactive, SNCA expr inhib inconclusive, 3T3 cytotox 4.5µM*, hNpr1 antagonist -6% and HEK293 viab inconclusive.
Screening CCc1nc(-c2ccc(OC3CCN(C(=O)c4sc(C)nc4C)C3)cc2)no1 (stereo unspecified) returned HEK cytotox 45µM*, FLuc inh inactive, SNCA expr inhib 68%, 3T3 cytotox inconclusive, hNpr1 antagonist -20% and HEK293 viab -8%.
Screening Cc1nn(-c2ccccc2)c2c1C(C1CC1)N(C1CCN(Cc3ccsc3)CC1)C2=O (stereo unspecified) returned HEK cytotox -10% and 3T3 cytotox -19%.
For COc1ccc(F)cc1-c1cccc(C(=O)NCCNC(=O)c2ccc(C)cc2)c1 the results were HEK cytotox inconclusive, SNCA expr inhib inconclusive, 3T3 cytotox -32% and HEK293 viab -17%.
Screening CC1(CCCCc2ccccc2)COc2ccc(C(=O)NCCN3CCOCC3)cc2N1 (stereo unspecified) returned HEK cytotox 89µM*, FLuc inh inactive, SNCA expr inhib inconclusive, 3T3 cytotox 79µM*, hNpr1 antagonist -2%[70.6 µM] and HEK293 viab 4%[87.6 µM].
For COc1ccc(CN2C(=O)[C@@H]3C[C@@H](CN3Cc3ccccc3Cl)Oc3ccccc32)cc1 the results were HEK cytotox 40µM*, FLuc inh inactive, SNCA expr inhib -8%, 3T3 cytotox 45µM*, hNpr1 antagonist -12% and HEK293 viab -21%.
For O=C(Cc1c[nH]c2ncc(-c3ccccc3)cc12)N1CC[S+](=O)([O-])CC1 the results were HEK cytotox -1%[172 µM], FLuc inh inconclusive, SNCA expr inhib 15%[87.6 µM], 3T3 cytotox inconclusive, hNpr1 antagonist 0%[70.6 µM] and HEK293 viab 0%[87.6 µM].
For CC(=O)NC1(C)CCCN(Cc2ccc(Oc3ccccc3)cc2)C1 (stereo unspecified) the results were HEK cytotox inconclusive, FLuc inh inconclusive, SNCA expr inhib -1%[87.6 µM], 3T3 cytotox inconclusive, hNpr1 antagonist 1%[70.6 µM] and HEK293 viab 16%[87.6 µM].
For CC(C)NC(=O)NC1CCN(c2ccc3nnc(-c4ccccc4)n3n2)CC1 the results were HEK cytotox -11% and 3T3 cytotox -31%.

Screening results: PubChem, National Center for Advancing Translational Sciences (NCATS)
